Assay [1] in a line: anti-His antibody binders, primary screen, artefact control for SMM control protein annotation, biochemical, small-molecule microarray, 635 nm fluorescence (AID 1128).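 Note: score merges feature fluorescence with signal-to-noise for each printed compound spot.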 Particulars: anti-His Alexa647 antibody binding, higher = more signal.
Assay [2] concerns Human papillomavirus type 1a E7 protein (residues 1-88). Put plainly: HPV1a E7 small-molecule binders, primary screen, biochemical, small-molecule microarray, residues 1-88, 635 nm (AID 1129). The settings on record: small-molecule microarray binding, fluorescence 635 nm; higher = more signal.
The target in assay [3] is Focal adhesion kinase 1 (Homo sapiens) (UniProt Q05397). Put plainly: small-molecule microarray binders of FAK, primary screen, biochemical, 635/667 nm fluorescence, BSA, DTT (AID 1130).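 Note: composite of spot emission at 667 nm and signal to noise over triplicate slides.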 The settings on record: PTK2 binding, 635 nm fluorescence, higher = more signal.
Focal adhesion kinase 1 (Homo sapiens), sequence (Q05397 whole entry, looked up): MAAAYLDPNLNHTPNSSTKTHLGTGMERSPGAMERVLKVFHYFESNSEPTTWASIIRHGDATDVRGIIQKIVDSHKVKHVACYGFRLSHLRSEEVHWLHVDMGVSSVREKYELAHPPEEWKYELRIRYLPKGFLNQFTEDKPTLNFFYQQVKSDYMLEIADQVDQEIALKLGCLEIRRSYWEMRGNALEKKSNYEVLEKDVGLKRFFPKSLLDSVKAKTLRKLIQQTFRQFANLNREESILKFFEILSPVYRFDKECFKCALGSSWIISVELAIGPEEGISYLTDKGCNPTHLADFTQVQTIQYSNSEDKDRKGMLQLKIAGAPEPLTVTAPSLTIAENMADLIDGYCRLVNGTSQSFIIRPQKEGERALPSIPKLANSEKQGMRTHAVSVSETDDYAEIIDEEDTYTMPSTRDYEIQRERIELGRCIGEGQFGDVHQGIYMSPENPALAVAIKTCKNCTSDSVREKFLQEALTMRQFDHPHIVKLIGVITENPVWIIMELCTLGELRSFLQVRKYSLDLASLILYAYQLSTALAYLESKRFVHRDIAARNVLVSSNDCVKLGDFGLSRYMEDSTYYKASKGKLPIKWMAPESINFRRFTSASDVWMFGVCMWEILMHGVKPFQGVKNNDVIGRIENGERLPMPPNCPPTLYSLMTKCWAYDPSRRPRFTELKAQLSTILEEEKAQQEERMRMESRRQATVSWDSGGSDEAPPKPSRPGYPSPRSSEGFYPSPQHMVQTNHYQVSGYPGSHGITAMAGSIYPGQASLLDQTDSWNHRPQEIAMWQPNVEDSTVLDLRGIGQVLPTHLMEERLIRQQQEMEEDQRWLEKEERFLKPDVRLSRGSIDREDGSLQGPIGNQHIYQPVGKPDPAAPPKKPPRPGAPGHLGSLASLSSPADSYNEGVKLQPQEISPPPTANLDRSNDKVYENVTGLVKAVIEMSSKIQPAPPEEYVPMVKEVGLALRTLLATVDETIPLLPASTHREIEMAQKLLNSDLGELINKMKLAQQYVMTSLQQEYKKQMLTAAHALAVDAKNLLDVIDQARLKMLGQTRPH
For assay [4], the system named is Fibrinogen (Alexa647-labelled). Put plainly: fibrinogen binders on compound microarrays, profiling panel, artefact control for SMM control-protein annotation, biochemical, small-molecule microarray, 635/667 nm fluorescence (AID 1131).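 Note: z-score merges 667 nm fluorescence with per-spot signal-to-noise over triplicate slides.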 The settings on record: fibrinogen-A647 binding fluorescence, higher = more signal.
For assay [5], the target named is Follistatin (Homo sapiens) (UniProt P19883). Put plainly: follistatin binders on small-molecule microarrays, primary screen, biochemical, small-molecule microarray, 635/667 nm fluorescence (AID 1132). The settings on record: FST binding, 635 nm fluorescence, higher = more signal.
Follistatin (Homo sapiens), sequence (P19883 whole entry, looked up): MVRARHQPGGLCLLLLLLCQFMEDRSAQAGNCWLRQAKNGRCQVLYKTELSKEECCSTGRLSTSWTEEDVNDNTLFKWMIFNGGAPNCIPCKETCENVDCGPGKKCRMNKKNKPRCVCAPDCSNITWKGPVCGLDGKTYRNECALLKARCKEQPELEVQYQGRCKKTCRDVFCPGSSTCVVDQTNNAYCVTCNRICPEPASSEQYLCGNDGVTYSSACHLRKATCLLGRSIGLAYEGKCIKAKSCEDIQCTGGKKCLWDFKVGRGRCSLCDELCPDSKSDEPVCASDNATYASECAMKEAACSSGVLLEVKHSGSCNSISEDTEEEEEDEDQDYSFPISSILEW
Assay [6] has as its target Fibroblast growth factor 2 (Homo sapiens) (UniProt P09038). Description: FGF2 binders on small-molecule microarrays, primary screen, biochemical, small-molecule microarray, 635/667 nm fluorescence (AID 1133). Particulars: small-molecule microarray binding, FGF2, fluorescence 635/667; higher = more signal.
Assay [7] can be described thus: mitochondrial membrane potential change in A549 cells, profiling panel, cell-based, JC-1 fluorescence, basal, 24 h, 100 nL (AID 1138).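 Note: A549 lung adenocarcinoma cells under basal conditions with no added stimulus; test concentration not given here.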 Particulars: higher = more signal.
The subject of the next assay is Lefty1. Put plainly: Lefty1 binders on small-molecule microarrays, primary screen, biochemical, small-molecule microarray, 635/667 nm fluorescence (AID 1139). The settings on record: small-molecule microarray binding, fluorescence 635/667; higher = more signal.
Assay [8] relates to wheat germ agglutinin (Triticum aestivum), Alexa647-labelled. Description: wheat germ agglutinin binders on compound microarrays, profiling panel, artefact control for SMM control-protein annotation, biochemical, small-molecule microarray, 635/667 nm fluorescence (AID 1140).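 Note: score merges 667 nm feature emission with signal to noise over triplicate slides.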 The settings on record: WGA-A647 binding, 635 nm fluorescence, higher = more signal.
Assay [9] deals with Luciferin 4-monooxygenase (Photinus pyralis) (UniProt P08659). Description: firefly luciferase enzyme inhibitors, primary screen, biochemical, luminescence, purified enzyme, 2006 set (AID 1141).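 Note: cell-free assay with purified firefly luciferase at 100 ng per well in PBS; test concentration not given here.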 The settings on record: SteadyGlo luminescence, 30 min, higher = more signal, called active from +8 up or from −8 down.
Luciferin 4-monooxygenase (Photinus pyralis), sequence (P08659 whole entry, looked up): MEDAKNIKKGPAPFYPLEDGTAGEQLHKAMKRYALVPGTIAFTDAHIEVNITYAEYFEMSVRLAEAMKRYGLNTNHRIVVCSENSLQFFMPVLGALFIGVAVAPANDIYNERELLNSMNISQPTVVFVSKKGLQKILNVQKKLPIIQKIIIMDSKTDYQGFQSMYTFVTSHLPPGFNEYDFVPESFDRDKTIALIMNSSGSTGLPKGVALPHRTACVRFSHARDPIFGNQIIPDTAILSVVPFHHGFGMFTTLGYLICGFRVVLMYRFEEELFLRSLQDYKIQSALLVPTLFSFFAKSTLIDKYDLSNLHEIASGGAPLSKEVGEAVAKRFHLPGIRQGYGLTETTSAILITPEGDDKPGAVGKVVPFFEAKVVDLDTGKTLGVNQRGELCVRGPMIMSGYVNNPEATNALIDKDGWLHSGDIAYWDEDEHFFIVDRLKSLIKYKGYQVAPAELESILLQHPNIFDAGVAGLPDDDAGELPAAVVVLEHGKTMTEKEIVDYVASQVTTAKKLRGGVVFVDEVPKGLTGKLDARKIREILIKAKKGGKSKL
Assay [10] relates to Wnt5a (protein binding on small-molecule microarray). Put plainly: Wnt5a binders on small-molecule microarray, primary screen, biophysical, 635/667 nm fluorescence (AID 1142).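 Note: fluorescence read at 667 nm with signal to noise per printed feature.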 The settings on record: 635 nm fluorescence, higher = more signal.
Assay [11] is described as follows: cell viability in Huh7 cells, primary screen, cytotoxicity control for HCV replication inhibitor project, CellTiter-Glo luminescence, basal, 48 h (AID 1143).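 Note: Huh7 hepatoma cells carrying a hepatitis C replication reporter with no stimulus; test concentration not given here.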 Particulars: Huh7 HCV replicon, higher = more signal, called active from +8 up or from −8 down. For orientation: ATP-based viability assays read luminescence as a measure of living cells.
The nature of assay [12]: P. aeruginosa biofilm formation inhibitors, primary screen, PAO1 strain, BacTiter-Glo luminescence, LB-PBS (AID 1144). Particulars: 12 h, higher = more signal.
Assay [13] in a line: CREB reporter modulators without forskolin, primary screen, cell-based, PC12, CRE-LacZ reporter, unstimulated (AID 1145). The settings on record: no forskolin, luminescence, 4.5 h, higher = more signal, called active from +8 up or from −8 down.
Assay [14] can be described thus: CREB reporter modulators under forskolin, primary screen, cell-based, PC12, CRE-LacZ reporter, forskolin-stimulated (AID 1146).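 Note: PC12 cells with 6xCRE LacZ reporter stimulated by forskolin 10 µM; beta-galactosidase reporter signal reflecting CREB driven transcription.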 The settings on record: luminescence, 4.5 h, higher = more signal, called active from +8 up or from −8 down.
Assay [15] addresses Streptavidin (Streptomyces avidinii) (UniProt P22629). Description: streptavidin binders on small-molecule microarray, primary screen, artefact control for SMM compound annotation, biophysical, 635/667 nm fluorescence (AID 1147).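 Note: signal reflects streptavidin binding to arrayed compounds as a control protein.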 The settings on record: streptavidin binding, higher = more signal.
Assay [16] can be described thus: small-molecule binders of probe aInhba, primary screen, biochemical, small-molecule microarray, 635/667 nm fluorescence (AID 1148).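 Note: score merges 667nm spot fluorescence with signal-to-noise for antibody binding to printed compounds.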 Particulars: higher = more signal.
Assay [17] concerns the target Torsin-1A (Homo sapiens) (UniProt O14656). Description: torsin A binders from cell lysate, primary screen, small-molecule microarray, wild-type, 635/667 nm (AID 1149). The settings on record: COS7 hTOR1A-WT lysate, 635 nm fluorescence, higher = more signal.
The target is the same in assay [18]. Put plainly: small-molecule binders of mutant TOR1A in lysate, primary screen, cell lysate, small-molecule microarray, COS7 lysate, 635/667 nm fluorescence (AID 1150).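 Note: score pools 667 nm emission and signal to noise measuring lysate protein binding.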 The settings on record: COS7 hTOR1A mutant lysate, 635 nm fluorescence, higher = more signal.
For assay [19], the system named is Sonic hedgehog protein (Shh). Put plainly: small-molecule binders of Shh protein, primary screen, biochemical, small-molecule microarray, 635/667 nm fluorescence (AID 1151).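 Note: Shh protein binding to compounds spotted on small-molecule microarray slides; score combines spot fluorescence intensity with signal-to-noise across triplicate slides.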 The settings on record: small-molecule microarray binding, 635 nm fluorescence; higher = more signal.

Calls of active or inactive are those of the source. Unless noted, the rule behind the calls is not given here.

Torsin-1A (Homo sapiens), sequence (O14656 whole entry, looked up): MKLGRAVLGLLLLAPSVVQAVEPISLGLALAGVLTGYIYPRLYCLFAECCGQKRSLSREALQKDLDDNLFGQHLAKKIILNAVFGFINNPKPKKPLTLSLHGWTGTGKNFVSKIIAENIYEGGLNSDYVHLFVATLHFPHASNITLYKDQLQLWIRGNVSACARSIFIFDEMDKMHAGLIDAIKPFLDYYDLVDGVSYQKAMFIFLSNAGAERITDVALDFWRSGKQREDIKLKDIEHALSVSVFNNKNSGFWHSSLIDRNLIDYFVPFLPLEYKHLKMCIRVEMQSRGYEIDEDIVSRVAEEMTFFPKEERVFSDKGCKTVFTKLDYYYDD
Fibroblast growth factor 2 (Homo sapiens), sequence (P09038 whole entry, looked up): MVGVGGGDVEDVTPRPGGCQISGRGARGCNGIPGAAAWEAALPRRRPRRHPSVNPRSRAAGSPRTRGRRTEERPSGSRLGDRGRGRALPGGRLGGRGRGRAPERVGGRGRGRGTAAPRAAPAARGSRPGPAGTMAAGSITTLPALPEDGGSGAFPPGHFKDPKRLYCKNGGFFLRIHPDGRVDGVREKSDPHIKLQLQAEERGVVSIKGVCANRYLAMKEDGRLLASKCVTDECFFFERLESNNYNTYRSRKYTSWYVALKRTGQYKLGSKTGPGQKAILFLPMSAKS
Streptavidin (Streptomyces avidinii), sequence (P22629 whole entry, looked up): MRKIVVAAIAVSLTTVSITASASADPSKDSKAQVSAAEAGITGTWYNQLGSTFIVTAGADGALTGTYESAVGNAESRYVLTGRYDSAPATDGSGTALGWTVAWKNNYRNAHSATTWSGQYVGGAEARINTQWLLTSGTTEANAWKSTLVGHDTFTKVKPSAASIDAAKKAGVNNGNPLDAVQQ

As for `COc1cccc([C@H]2Oc3ccc(OC)cc3C(=NOC[C@@H](C)[C@H](OCc3ccccc3)C(C)C)[C@@H]2O)c1`, the composite z-score in [1] was 1.78; in assay [2], 0.321; in [3] it was 0.0885; in assay [4] it was 0.069; in [5], 0.232; in assay [6] it was 0.0521. In addition, the composite z-score with Lefty1 was 0.709; in assay [8] it was 0.872; in [10], 0.276; in [15], -0.234; in [16], -0.106; with Torsin-1A (Homo sapiens) [17] it was 0.577. The values for the composite z-score (with Torsin-1A (Homo sapiens) [18]; in assay [19]) were 0.83 and 0.115, respectively. The z-score was -0.789 in assay [7]; -0.0981 (inactive) in assay [9]; -0.324 (inactive) in [11]; 0.508 (inactive) in assay [12]; 0.666 (inactive) in assay [13]; 0.649 (inactive) in [14].

As to `COC(=O)[C@H]1[C@@H](O)[C@@]2(O)c3ccccc3O[C@@]2(c2ccccc2)[C@@H]1c1ccccc1`, the composite z-score is 0.434 in [1]; 0.0845 in assay [2]; -0.257 in [3]; -0.842 in assay [4]; 0.101 in [5]; 0.352 in [6]. Further, the composite z-score in the assay with Lefty1 was 0.285; in [8], 1.01; in assay [10] it was -0.113; in assay [15] it was -0.419; in assay [16], -0.0361; with Torsin-1A (Homo sapiens) [17] it was -0.225. Further, the composite z-score in the assay with Torsin-1A (Homo sapiens) [18] is 0.258; in assay [19] it was 0.143. Further, the z-score was 0.266 in [7]; 0.487 (inactive) in assay [9]; -0.359 (inactive) in assay [11]; 0.576 (inactive) in [12]; 1.57 (inactive) in assay [13]; 0.0923 (inactive) in assay [14].

With `O=C1C2=CC[C@H]3C(=O)N(c4cccc(Oc5ccccc5)c4)C(=O)[C@H]3[C@H]2[C@H](O)[C@@H]2O[C@H]12`, the composite z-score is 0.703 in assay [1]; 0.185 in assay [2]; -0.0765 in assay [3]; -0.156 in assay [4]; 0.916 in [5]; 0.425 in [6]. In addition, the composite z-score in the assay with Lefty1 is 0.755; in [8], 0.0467; in assay [10], 0.0049; in assay [15] it was 0.284; in [16], -0.239; with Torsin-1A (Homo sapiens) [17] it was 0.181. Further, the composite z-score with Torsin-1A (Homo sapiens) [18] is -0.111; in assay [19], 0.264. The z-score in [7] is -0.633; in [9] it was -1.27 (inactive); in assay [11], -6.01 (inactive); in assay [12] it was 0.478 (inactive); in assay [13] it was 0.699 (inactive); in assay [14], 19.7 (active).

As for `C#CCCCON=C1C[C@@H](O)[C@@H](O)[C@@H]2[C@@H]3C(=O)N(CC)C(=O)[C@@H]3CC[C@@H]12`, the composite z-score in [1] was 0.399; in assay [2] it was 0.63; in assay [3], -0.229; in assay [4], 0.0609; in assay [5], 0.759; in assay [6], 0.672. Besides, the composite z-score in the assay with Lefty1 is 0.289; in assay [8] it was -0.0002; in assay [10], -0.0855; in assay [15], -0.0757; in assay [16], -0.181; with Torsin-1A (Homo sapiens) [17], 0.787. The composite z-score with Torsin-1A (Homo sapiens) [18] turned out to be 0.555; in assay [19] it was 1.2. The z-score was -0.39 in assay [7]; 0.194 (inactive) in [9]; 0.0213 (inactive) in assay [11]; -0.327 (inactive) in assay [12]; -0.116 (inactive) in assay [13]; -0.14 (inactive) in assay [14].

Consider `CC(C)CON=C1C[C@@H](O)[C@@H](O)[C@@H]2[C@@H]3C(=O)N(Cc4ccc5c(c4)OCO5)C(=O)[C@@H]3CC[C@H]12`, for which the composite z-score was 0.193 in assay [1]; 0.689 in assay [2]; 0.0874 in [3]; 0.237 in [4]; 0.707 in [5]; 0.914 in [6]. For the same compound, the composite z-score in the assay on Lefty1 is 0.831; in assay [8], -0.0178; in assay [10], 0.365; in assay [15], 1.23; in assay [16], -0.0589; with Torsin-1A (Homo sapiens) [17], 0.217. In addition, the composite z-score with Torsin-1A (Homo sapiens) [18] was found to be 0.739; in assay [19] it was 1.45. For the same compound, the z-score in [7] was -0.72; in assay [9], 1.26 (inactive); in assay [11], -0.365 (inactive); in [12], 1.01 (inactive); in assay [13] it was 0.242 (inactive); in assay [14], 0.201 (inactive).

The record behind these values is PubChem BioAssay.
